The list is not random: actives were taken first. Their share in the collection is about 11%.
SW480 rereplic: A quantitative high throughput screen for small molecules that induce DNA re-replication in SW480 colon adenocarcinoma cells; Potency, µM (doses to about 46.1 µM), actives largely listed as activators; AID 624297, 2012; SW480 DNA re-replication, Hoechst DNA content imaging, 48 h; hit rate 1.8% among 340,000; further: nearly all actives have a fitted effect of over 55% in size
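Image-based read-out: total Hoechst fluorescence of nuclei (405 nm excitation, 500-530 nm emission), with hits raising the fraction of high-intensity nuclei. SW480 colon cells incubated 48 hr with compounds at 37 C.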
RORgamma inh: qHTS for inhibitors of ROR gamma transcriptional activity | Drosophila S2 Gal4-RORgamma UAS-luciferase reporter, 20 h | AID 2551, 2010 | hit rate 5.4% among 310,000 | Nuclear receptor ROR-gamma (Mus musculus), P51450 | Potency, µM (highest dose often 53.6 µM), actives largely listed as inhibitors; further: nearly all actives have a fitted effect of over 60% in size
Target sequence (P51450 whole entry, looked up, the tested form may be a part): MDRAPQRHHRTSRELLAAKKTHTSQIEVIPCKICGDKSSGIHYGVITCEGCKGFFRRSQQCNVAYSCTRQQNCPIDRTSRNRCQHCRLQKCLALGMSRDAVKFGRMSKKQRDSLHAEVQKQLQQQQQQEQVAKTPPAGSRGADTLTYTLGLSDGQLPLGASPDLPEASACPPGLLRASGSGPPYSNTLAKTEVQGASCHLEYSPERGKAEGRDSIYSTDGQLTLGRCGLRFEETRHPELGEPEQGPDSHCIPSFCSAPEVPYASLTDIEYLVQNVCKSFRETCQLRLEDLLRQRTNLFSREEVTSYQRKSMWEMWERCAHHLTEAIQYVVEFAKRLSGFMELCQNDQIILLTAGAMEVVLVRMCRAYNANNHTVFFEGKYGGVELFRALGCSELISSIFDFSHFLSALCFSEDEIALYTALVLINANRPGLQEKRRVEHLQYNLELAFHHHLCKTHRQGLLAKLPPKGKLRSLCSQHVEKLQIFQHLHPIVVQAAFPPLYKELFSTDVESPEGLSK
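Using a luciferase readout, inhibitors were identified by reduced reporter activity in Drosophila cells coexpressing a copper-inducible Gal4–ROR gamma fusion and UAS-driven Photinus luciferase, incubated 20 hr after 700 uM copper sulfate.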
MCF10A rereplic: A quantitative high throughput screen for small molecules that induce DNA re-replication in MCF 10a normal breast cells; Potency, µM (highest dose often 46.1 µM), most hits filed as activators; hit rate 2.9% among 350,000; MCF 10A DNA re-replication, Hoechst nuclear intensity, 48 h; AID 624296, 2012; further: nearly all actives have a fitted effect of over 50% in size
VP16 counter: VP16 counterscreen qHTS for inhibitors of ROR gamma transcriptional activity; hit rate 3.5% among 310,000; AID 2546, 2010; Drosophila S2 Gal4-VP16 UAS-luciferase, luminescence, 20 h; Potency, µM (series often up to 53.6 µM), usual class: inhibitors;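 further: Gal4-VP16 expression switched on by copper sulfate through the metallothionein promoter; nearly all actives have a fitted effect of over 50% in size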
IL-1B inflam inh: qHTS for Inhibitors of Inflammasome Signaling: IL-1-beta AlphaLISA Primary Screen; hit rate 4.7% among 360,000; activity change, % at 57.5 µM; THP-1 LPS/ATP IL-1B secretion, AlphaLISA, 16 h; active compounds read low; in the data active means activity change below about -50%; inconclusive means mostly about -30% to -49%
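THP-1 cells pretreated 1 hr with compounds (up to 57.5 uM final), then stimulated with LPS (250 ng/mL final) plus ATP (1.25 mM final); secreted IL-1B measured by AlphaLISA after 16 hr, decreased signal indicating inhibition.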
Of the large screens only hits and unclear results are named; the others gave an inactive call; ! = not confirmed by another sample. Unless noted, the call rests on the fitted dose curve; in most records, active means well fitted curve in the direction sought with a large enough effect; inconclusive means small, poorly fitted or top-dose-only effect, or another doubt; inactive means no such curve, though single readings can be large; an effect the other way counts as inactive or inconclusive.

CCOC(=O)Oc1ccc(/C=C2\N=C(C)OC2=O)cc1	none
O=C(O)CC(Cc1ccccc1)c1ccc2c(c1)OCO2 (stereo not given)	none
Cc1ccsc1CNC(=O)C1(C)CCN1C(C)C (stereo not given)	none (no result: SW480 rereplic, RORgamma inh, MCF10A rereplic, VP16 counter)
Cc1cc2c(cc1C)-n1nnnc1C(N(C)Cc1ccccc1)C(=O)N2 (stereo not given)	none (no result: SW480 rereplic, RORgamma inh, MCF10A rereplic, VP16 counter)
CN(C)CC(C(=O)c1ccccc1)c1ccccc1 (stereo not given)	RORgamma inh 7.08µM, MCF10A rereplic 2.59µM, VP16 counter 7.08µM, IL-1B inflam inh -101.3
C[C@](N)(Cc1ccc(O)c(O)c1)C(=O)O	SW480 rereplic 2.8µM!, RORgamma inh inconclusive, VP16 counter inconclusive
CCc1nc2c(cnn2-c2ccc(Cl)cc2)c(=O)n1-c1ccc2c(c1)OCCO2	none
C=C1C2CC[C@@]3(C)C(c4ccoc4)OC(=O)C[C@@]13OC1CC(=O)C(C)(C)C(C(O)C(=O)OC)[C@]12C (stereo not given in full)	none (no result: SW480 rereplic, MCF10A rereplic, IL-1B inflam inh)
O=C1c2ccccc2/C(=C\C#Cc2ccccn2)N1c1ccccc1	IL-1B inflam inh -100 (no result: RORgamma inh, VP16 counter)
CCN(c1ccccc1)S(=O)(=O)c1ccc(Cl)c(NC(=O)COC(=O)c2ccc(O)cc2)c1	RORgamma inh inconclusive, VP16 counter inconclusive
O=C(CSc1nc2nc(-c3cccs3)cc(C(F)(F)F)c2c(=O)[nH]1)Nc1ccc(F)c(F)c1	RORgamma inh inconclusive, MCF10A rereplic 18µM, VP16 counter inconclusive
COc1cc(O)c(C(=O)/C=C\c2ccc3c(c2)OCO3)c(OC)c1	VP16 counter inconclusive (no result: SW480 rereplic, MCF10A rereplic, IL-1B inflam inh)
C=CCC(CC(O)COCCC)C(=O)NNC(=S)Nc1ccccc1 (stereo not given)	RORgamma inh 0.28µM, VP16 counter 0.79µM
COc1ccc2cc1Oc1ccc(cc1)C[C@H]1c3c(cc(OC)c4c3Oc3c(ccc5c3[C@H](C2)N(C)CC5)O4)CCN1C	SW480 rereplic inconclusive, MCF10A rereplic inconclusive (no result: RORgamma inh, VP16 counter)
CC1(C)CC(=O)C2=C(C1)N(c1ccc(F)cc1)C(=O)NC2(C(F)(F)F)C(F)(F)F	RORgamma inh 11.2µM
CCOC(=O)C1CCCN(C(=O)c2ccc3[nH]c4c(c3c2)CC(C)CC4)C1 (stereo not given)	none (no result: RORgamma inh, VP16 counter)
Cn1c(=O)c(/C=C/c2ccc(F)cc2)nc2ccccc21	SW480 rereplic 11.6µM, MCF10A rereplic inconclusive
Cc1ccsc1C(=O)N(C)CC(=O)Nc1ccccc1Br	none (no result: RORgamma inh, VP16 counter)
CCOC(=O)C1=C(O)c2ccccc2C(=O)/C1=C\c1ccc(CC)cc1	SW480 rereplic 6.5µM, RORgamma inh 4.5µM, MCF10A rereplic 8.2µM, IL-1B inflam inh inconclusive
COc1ccc(OC)c(NC(=S)NCCC(c2ccccc2)c2ccccc2)c1	none (no result: RORgamma inh, VP16 counter)
Cc1cccc(C2=NN(c3ccccc3)[C@H](CO)[C@H]2c2ccccc2)c1	SW480 rereplic 16.4µM, MCF10A rereplic 2.31µM
C/C(=N\NC(=O)CC#N)c1cc2ccc(O)cc2oc1=O	SW480 rereplic 21µM, MCF10A rereplic 9.2µM
COc1ccc(-n2cc(C#N)c(=O)n(Cc3ccc(F)cc3)c2=O)cc1	SW480 rereplic 13µM, MCF10A rereplic inconclusive
O=C(CCN1CCOCC1)c1ccccc1	RORgamma inh inconclusive, MCF10A rereplic 2.6µM, IL-1B inflam inh -72
CCOC(=O)c1cc2[nH]c3ccccc3c2[n+](-c2ccc([N+](=O)[O-])cc2)c1C	VP16 counter inconclusive (no result: SW480 rereplic)
O=c1[nH]c2ccccc2n1Cc1ccc(Cl)cc1	none
C[C@@H]1C[C@](C)(C(=O)c2ccc3c(c2)OCO3)C=C1c1ccc2c(c1)OCO2	none (no result: SW480 rereplic, MCF10A rereplic, IL-1B inflam inh)
CCCc1[nH]nc2c1C(C1CCCCC1)C(C#N)=C(N)O2 (stereo not given)	MCF10A rereplic inconclusive, IL-1B inflam inh -95
CCc1cc(Cn2nc(-c3ccccc3)cc2C(=O)NCCOC)on1	none (no result: RORgamma inh, VP16 counter)
Cc1cc(C)c(NC(=O)NC2CCCCC2)c(C)c1	none
C/C(=N/Nc1nc(-c2ccccc2)cc(-c2ccc(F)cc2)n1)c1cccc(N)c1	SW480 rereplic inconclusive, RORgamma inh 11µM, VP16 counter 14µM, IL-1B inflam inh -61
Cc1oc(-c2ccc(Cl)cc2)nc1CS(=O)CC(=O)NCCCN1CC(C)CC(C)C1 (stereo not given)	SW480 rereplic inconclusive, IL-1B inflam inh -70.1
COc1ccc2c(c1)O[C@@H](c1ccc3c(c1)OCO3)[C@H](OC(=O)Nc1ccc(C)c(Br)c1)C2=O	none (no result: SW480 rereplic, MCF10A rereplic, IL-1B inflam inh)
COCCNC(=O)CSc1nc2cc(OC)c(OC)cc2c(=O)n1CCC1=CCCCC1	none
CCC(C)NCC(=O)Nc1cc(S(=O)(=O)N(CC)c2ccccc2)ccc1Cl (stereo not given)	RORgamma inh inconclusive, IL-1B inflam inh -53
CCCCOc1ncnc2c1[nH]c1ccc(F)cc12	RORgamma inh inconclusive, MCF10A rereplic inconclusive, VP16 counter 7.9µM, IL-1B inflam inh inconclusive
CCOC(=O)c1ccc(NC(=S)N(CCN2CCCCCC2)Cc2cccs2)cc1	SW480 rereplic inconclusive, RORgamma inh 12.6µM, MCF10A rereplic inconclusive, VP16 counter inconclusive
CC(C)[C@H](CO)Nc1nc(Nc2ccc(C(=O)O)c(Cl)c2)c2ncn(C(C)C)c2n1	none (no result: SW480 rereplic, MCF10A rereplic, IL-1B inflam inh)
OCCCNc1ncnc2c1ncn2[C@H]1CN(Cc2ccncc2)C[C@@H](CO)O1	none (no result: SW480 rereplic, RORgamma inh, MCF10A rereplic, VP16 counter)
Cc1ccc(NC(=O)/C=C2\NC(=O)CS2)cc1	RORgamma inh inconclusive
CC[C@]12CCCN3CCc4c(n(c5ccccc45)C(=O)C1)[C@@H]32	SW480 rereplic 13µM, MCF10A rereplic inconclusive (no result: RORgamma inh, VP16 counter)
COc1ccc(-c2cc(C(=O)N3CC4(C)CC3CC(C)(C)C4)no2)cc1 (stereo not given)	IL-1B inflam inh -53
CSCC[C@H](NC(=O)[C@H](CC(C)C)NC(=O)CNC(=O)[C@H](Cc1ccccc1)NC(=O)[C@H](Cc1ccccc1)NC(=O)[C@H](CCC(N)=O)NC(=O)[C@H](CCC(N)=O)NC(=O)[C@@H]1CCCN1C(=O)[C@H](CCCCN)NC(=O)[C@@H]1CCCN1C(=O)[C@@H](N)CCCN=C(N)N)C(N)=O	none (no result: SW480 rereplic, MCF10A rereplic, IL-1B inflam inh)
O=[N+]([O-])c1ccc(/C=N/n2c(C3CCCCC3)n[nH]c2=S)cc1	RORgamma inh 1.41µM, VP16 counter inconclusive
Cc1ccc(C2NC(=O)c3ccccc3N2)s1 (stereo not given)	SW480 rereplic 20.6µM, RORgamma inh inconclusive, MCF10A rereplic inconclusive
CCN(C(=O)COC(=O)CCOc1cc(C)ccc1C)c1c(N)n(Cc2ccccc2)c(=O)[nH]c1=O	MCF10A rereplic inconclusive (no result: RORgamma inh, VP16 counter)
O=C(Nc1ccncc1)c1sc2ccccc2c1Cl	IL-1B inflam inh -55.4
COc1ccc(NC(=O)CN2CCCC2c2cccs2)cc1S(=O)(=O)N1CCCCC1 (stereo not given)	IL-1B inflam inh inconclusive (no result: RORgamma inh, VP16 counter)
O=C(Nc1cccc(C(F)(F)F)c1)c1cccnc1N1CCOCC1	SW480 rereplic 0.731µM
O=C(NC1CCc2ccccc21)c1cc(COc2cncc(Cl)c2)on1 (stereo not given)	VP16 counter inconclusive, IL-1B inflam inh -62

Assay outcomes as filed in PubChem BioAssay.
